Measurements published in ChEMBL document CHEMBL3988442, “University of Dundee, Small-Polar-MMV Screening Library” (2021).
In all, about 48,000 compounds went through this assay and about 13,000 (27%) showed an effect of 50% or more. The list shows a part of the results.

The molecules below were run on Wolbachia pipientis (assay: Anti-Wolbachia Cell-Based Screen). Details: 5 µM.
Format: functional
Set-up: scale not given: in the data most compounds retested in dose-response had high values

Row | SMILES | Percent Effect [%]
1 | COc1ccccc1OC1CCN(Cc2cnc(N(C)C)nc2)CC1 | -4.548
2 | Cc1cccc(COC[C@@]23CCC[C@@H]2CN(S(=O)(=O)N(C)C)C3)n1.O=C(O)C(F)(F)F | -15.69
3 | O=C(CSC1=NS(=O)(=O)c2cc(F)ccc2N1)c1ccccc1 | 100.3
4 | Cc1cccc(CN2CCC(c3nnc(-c4scnc4C)o3)CC2)c1 | 109.5
5 | c1cnc2[nH]c(C3CCCC3)c(CN3CCCCC3)c2c1 | 61.56
6 | Cc1ccc(C)c(NC(=O)N(C)Cc2cnn(C)c2)c1 | 5.925
7 | O=C(O)C(F)(F)F.O=C(O)C(F)(F)F.O=C(O)C(F)(F)F.c1cc(CN2CCOCC3(CCN(CC4CCOCC4)CC3)C2)ccn1 | -16.5
8 | CC(C)Nc1nc2c(c(NC3CC3)n1)CCN(C(=O)C1CCOC1)CC2 (configuration not stated) | 25.31
9 | Cc1nn(C)c(C)c1CC(=O)NCc1cccnc1OC1CCCC1 | 8.742
10 | Cc1cc(Br)oc1C(=O)N1CCCN(CC(N)=O)CC1 | -7.615
11 | CC(C)(C)C(=O)NC(c1nccs1)C1CCN(CC2CCCCC2)CC1.Cl (configuration not stated) | 130.3
12 | CC(=O)NCCC1CCN(c2nc(C(C)(C)C)nc3c2cnn3C)CC1 | -2.953
13 | CCN1CCC(N2CCN(c3cc(-c4nc(C)no4)ccn3)CC2)CC1 | 10.41
14 | NC(=O)c1nc(COc2ccc3c(c2)OCO3)no1 | 26.77
15 | CC(=O)N1CCC2(CC1)C(=O)N(C)c1c(F)cccc12 | 2.868
16 | COc1cccc(N2Cc3nc(=O)[nH]n3C2=O)c1 | -15.51
17 | COCCCNC(=O)Cn1nnc(-c2cc3ccccc3o2)n1 | -9.995
18 | Cc1nnc(NC(=O)NCc2ccc(OC3CCCC3)nc2)s1 | 94.72
19 | Cc1noc(C)c1CN(C)Cn1nccc1-c1cccnc1 | -3.571
20 | Cn1ccc(-c2cc(C(=O)N3CCC(C(N)=O)CC3)c3ccccn23)n1 | 110.4
21 | CC(=O)c1cccc(OCCCC(=O)N(C)C2CCN(C)CC2)c1 | -6.579
22 | CC1(C)OCC2(CO1)CN(S(=O)(=O)c1ccc(Cl)s1)C2 | -3.142
23 | Cl.c1ncc(-c2ccc(C3CNCCO3)nc2)cn1 (configuration not stated) | 106.1

Row | SMILES | Percent Effect [%]
24 | CCCNC(=O)C(C)N1CCC(C(=O)Nc2cnn(CC)c2)CC1 (configuration not stated) | 103.7
25 | Cc1ccc2c(c1)C(NC(=O)C1CCN(S(C)(=O)=O)CC1)CC(C)(C)O2 (configuration not stated) | 2.376
26 | CN1CC2(CCN(C(=O)COc3ccc(Cl)cc3Cl)CC2)OC1=O | -5.539
27 | c1ccc(NCCn2cc(C3CCCNC3)nn2)cc1 (configuration not stated) | -6.163
28 | O=S(=O)(c1c(F)cccc1F)N1CCC(Cn2cccn2)CC1 | 15.84
29 | COC(=O)c1cccc2nc([C@H]3CCN(Cc4ccccc4C)C3)oc12 | 0.4423
30 | CCN(CC(=O)NC)C(=O)Cc1csc(C(C)C)n1 | -3.04
31 | O=C(CNc1ccccc1S(=O)(=O)C(F)F)NCc1ccco1 | 0.5887
32 | COc1ccc(CN(C)CC2(O)CCN(C(=O)c3cccn3C)C2)cc1 (configuration not stated) | -15.88
33 | OCCNc1cc(N2CCC(n3cc(C4CCCC4)nn3)CC2)ncn1 | 104
34 | NC(=O)c1cn[nH]c1C1CCCN1C(=O)COc1ccccc1 (configuration not stated) | 125.9
35 | COC1CCN(C(=O)NCC(N)=O)CC(=O)N(C)c2ccccc21 (configuration not stated) | 98.17
36 | CC(NC(=O)NCCN1CCCCCC1=O)c1nncn1C (configuration not stated) | -0.9457
37 | Cc1cc(C)nc(N2CCC(c3cncc(-n4ccnc4)n3)CC2)n1 | 132.5
38 | CC(=O)c1cccc(OCC(=O)NS(=O)(=O)c2ccc(C)s2)c1 | 0.05865
39 | COc1c(CNCc2cccnc2N2CCOCC2)c(C)nn1C | 98.1
40 | COCc1nc(C)cc(Nc2ccc3c(c2)CC(=O)N3)n1 | -4.999
41 | O=C(Cc1ccc(F)cc1)NCCNS(=O)(=O)C1CCCC1 | 108.3
42 | Cc1c(C)n(Cc2ccncc2)c2nc3c(c(N)c12)CCCCC3 | 23.97
43 | O=C(c1ccco1)N1CCCC(c2cc(C(F)F)n3ncnc3n2)C1 (configuration not stated) | -11.1
44 | Cc1nc(CN2CCCN(C(=O)c3c(C)noc3C)CC2)cs1 | 14.06
45 | CN(C(=O)c1ccco1)C1CCC(NC(=O)OC(C)(C)C)CC1 (configuration not stated) | -29.92
46 | CC(C)n1cc(CN2CCCN(C(=O)c3ccc[nH]3)CC2)cn1 | -9.453

Row | SMILES | Percent Effect [%]
47 | COCC(=O)N1CCC2(CC1)CC(COC)N(Cc1ccccn1)C2.O=C(O)C(F)(F)F (configuration not stated) | 100.7
48 | Cc1cc(Cl)ccc1NCC(=O)Nc1cc(C(C)(C)C)no1 | -19.79
49 | O=C(C1CC1)N1CCC(Oc2ccccc2Cl)CC1 | -14.42
50 | O=C(Nc1ccc(-c2csnn2)cc1)N1CC[C@H](O)C1 | -5.302
51 | Cc1cnn(CC2CCCCN2C(=O)c2nccnc2N)c1 (configuration not stated) | 123.3
52 | Cc1cc(C)nc(N(C)CCN(C)C2CCCC2)n1 | 8.027
53 | CCC(CO)N(Cc1cccs1)C(=O)Cc1ccc(O)cc1 (configuration not stated) | 12.13
54 | CN1CC[C@H]2[C@H](C[C@@H](Cn3cncn3)N2c2nccs2)C1 | -5.255
55 | COc1ccc2c(c1)CCN(CCC(=O)O)CC2 | -10.19
56 | COCCN1CCN(CCCc2nnnn2-c2ccccc2)CC1 | -6.154
57 | CS(=O)(=O)CCCNC1(c2cccc(Cl)c2)CCCC1 | -3.433
58 | O=C(NCCc1ccccc1)C1CCN(C(=O)Cn2cncn2)C1 (configuration not stated) | 175.5
59 | CC(C)CCn1cc(C(C(=O)O)N2CCC(c3ccncc3)CC2)cn1 (configuration not stated) | 105.9
60 | Cc1ccc(OCC(=O)NCc2ccccc2F)nc1 | -9.663
61 | CNC(=O)CN1CCC(CN(C)Cc2ccncc2Cl)CC1 | 104.1
62 | CCc1nn(C)c(Cl)c1CN1C[C@H](NC(=O)CCO)[C@@H](C(C)C)C1 | -7.141
63 | Cc1cccc(-c2c[nH]c(C3CCCN3C(=O)c3cc(C)n[nH]3)n2)c1 (configuration not stated) | 16.57
64 | Cc1ccc2cc(C(=O)N3CCN(C(=O)c4ccoc4)CC3)[nH]c2c1 | 0.1699
65 | CC(NC(=O)NCCCN(C)C)c1ccc2c(c1)CCC(=O)N2 (configuration not stated) | 1.464
66 | O=C(CCn1ccccc1=O)Nc1ccc(F)c(Cl)c1 | 4.502
67 | O=C(NS(=O)(=O)Cc1ccc(F)cc1)C1CCc2ccccc21 (configuration not stated) | 9.1
